Experimental data reported in the supplement of paper PMC13380429.

These molecules were tested on Vero E6 infected with SARS-CoV-2 (assay: morphology score (similarity to uninfected cells); higher = more like uninfected cells). Details: 24 h.

| Compound | morphology score |
| --- | --- |
| Cc1cc2c(cc1C(F)(F)F)N(C(=O)Nc1ccc(Oc3cccnc3C)nc1)CC2 (10 µM) | 0.281 |
| O=C1C(=C(O)/C=C/c2ccc(O)cc2)C(=O)[C@@](O)([C@@H]2O[C@H](CO)[C@@H](O)[C@H](O)[C@H]2O)C(=O)[C@H]1[C@@H]1O[C@H](CO)[C@@H](O)[C@H](O)[C@H]1O (10 µM) | 0.0573 |
| CC(C)(C)NC(=O)[C@@H](c1cccnc1)N(C(=O)c1ccco1)c1ccc(C(C)(C)C)cc1 (10 µM) | 0.333 |
| CNc1ccc([N+](=O)[O-])cc1-n1cnc(-c2ccc(C(F)(F)F)cc2)c1 (10 µM) | 0.117 |
| Cc1noc(C)c1-c1cc(O)cc([C@@H](O)c2ccccc2)c1 (10 µM) | 0.154 |
| CCCCNc1c(C(=O)OCC)c(C)nc2c1cnn2CC [tracazolate] (10 µM) | 0.174 |
| Oc1ccc2c(c1)CC[C@H](c1ccccc1)[C@@H]2c1ccc(OCCN2CCCC2)cc1 [lasofoxifene] (0.833333 µM) | 0.106 |
| Nc1nc(=O)[nH]cc1F [flucytosine] (10 µM) | -0.016 |
| c1nc2c(NC3CCCCC3)nc(Nc3ccc(N4CCOCC4)cc3)nc2[nH]1 [reversine] (10 µM) | -0.11 |
| CCOc1ccc2nc(SCCN3CCOCC3)[nH]c2c1 [afobazole] (10 µM) | -0.0209 |
| O=[N+]([O-])C(Br)(CO)CO [bronopol] (10 µM) | -0.0828 |
| NC/C(=C/F)CCc1ccc(F)cc1 [mofegiline] (10 µM) | -0.0471 |
| CC[C@H]1CN2CC[C@H]1C[C@@H]2[C@@H](O)c1ccnc2ccc(OC)cc12 [hydroquinidine] (10 µM) | 0.301 |
| CN1CCC(Nc2ncc3ncnc(Nc4ccc(F)c(Cl)c4)c3n2)CC1 (10 µM) | 0.0447 |
| NC(=O)CN1CCCC1=O [piracetam] (10 µM) | -0.0282 |
| O=c1[nH]c2ccccc2n1CCCN1CCN(C(c2ccccc2)c2ccccc2)CC1 [oxatomide] (10 µM) | -0.0451 |
| O[C@@H](CN1CCNCC1)Cn1c2ccc(Br)cc2c2cc(Br)ccc21 [BAX-channel-blocker] (0.833333 µM) | 0.121 |
| CN(C)CC[C@@H](c1ccc(Cl)cc1)c1ccccn1 [chlorphenamine] (10 µM) | 0.0978 |
| CC/C(=C(\c1ccccc1)c1ccc(OCCN(C)C)cc1)c1ccccc1 [tamoxifen] (0.833333 µM) | 0.135 |
| CC(C)(C)C[C@@H]1N[C@@H](C(=O)N[C@H]2CC[C@H](O)CC2)[C@H](c2cccc(Cl)c2F)[C@]12C(=O)Nc1cc(Cl)ccc12 (10 µM) | -0.042 |

| Compound | morphology score |
| --- | --- |
| COc1cc(-c2cc(-c3cccc(O)c3)cnc2N)cc(OC)c1OC (10 µM) | 0.51 |
| COCC[n+]1c2c(n(Cc3cnccn3)c1C)C(=O)c1ccccc1C2=O (0.833333 µM) | 0.0783 |
| Cc1cc(C)nc(NS(=O)(=O)c2ccc(N)cc2)n1 [sulfamethazine] (10 µM) | 0.0855 |
| CC(=O)OCC(CCn1cnc2cnc(N)nc21)COC(C)=O [famciclovir] (10 µM) | 0.139 |
| COC(=O)[C@]12CCC(C)(C)C[C@H]1[C@H]1C(=O)C=C3[C@@]4(C)C=C(C#N)C(=O)C(C)(C)[C@@H]4CC[C@@]3(C)[C@]1(C)CC2 [Bardoxolone Methyl] (10 µM) | -0.259 |
| CC(C)(C)NCC(O)COc1cc(Cl)ccc1Cl (centres undefined) [cloranolol] (10 µM) | -0.0735 |
| COc1ccc(Cn2ccc3ccc(C(=O)NO)cc32)cc1 (0.833333 µM) | 0.108 |
| Nc1ncc(Cc2ccc(Br)cc2)s1 (10 µM) | 0.13 |
| CNCCC(Oc1ccc(C(F)(F)F)cc1)c1ccccc1 (centres undefined) [fluoxetine] (10 µM) | 0.539 |
| CO[C@@H](C)Cn1c(=O)n(C)c2cnc3ccc(-c4cncc(C(C)(C)O)c4)cc3c21 (10 µM) | -0.000833 |
| NCC1CC(=O)N(Cc2ccccc2)C1 (centres undefined) [nebracetam] (10 µM) | 0.0779 |
| C[C@H]1C[C@H]2[C@@H]3CCC4=CC(=O)C=C[C@]4(C)[C@@]3(F)[C@@H](O)C[C@]2(C)[C@@]1(O)C(=O)CO [betamethasone] (10 µM) | -0.0234 |
| CCOC(=O)c1ncc2[nH]c3ccc(OCc4ccccc4)cc3c2c1COC (10 µM) | -0.0675 |
| C=C[C@H]1CN2CC[C@H]1C[C@@H]2[C@@H](O)c1ccnc2ccc(OC)cc12 [quinidine] (10 µM) | 0.155 |
| CC(C)c1ccc(NC(=O)Cn2cnc3c2c(=O)n(C)c(=O)n3C)cc1 (10 µM) | 0.0452 |
| C=C[C@@](C)(/C=C/c1ccc(O)cc1)CCC=C(C)C [bakuchiol] (10 µM) | -0.328 |
| Oc1nc(-c2ccc(C(F)(F)F)cc2)nc2c1CSCC2 (0.833333 µM) | 0.149 |
| CCc1cccc(CC)c1NC(=O)CN(CC(=O)O)CC(=O)O [etifenin] (10 µM) | 0.115 |
| CCCCOc1cc(C(=O)NCCN(CC)CC)c2ccccc2n1 [cinchocaine] (10 µM) | 0.435 |
